Sampled rows, rich in hits. Any-hit rate of the full collection: about 6.2%.
Marburg entry inh = qHTS for inhibitors of binding or entry into cells for Marburg Virus; Marburg virus pseudotyped entry inhibition, cell reporter; Potency, µM (series often up to 37.8 µM), for the others: at the highest dose activity change, negative = inhibition, hits mostly inhibitors; actives 1.8% (n = 300,000); calls by dose curve; tested in HEK293 cells; also: potency is read from the fitted curve at half-maximal effect
LASV entry inh = qHTS for Inhibitors of binding or entry into cells for Lassa Virus; Lassa virus pseudotype entry inhibition, cell reporter; Potency, µM (doses to about 37.9 µM), inactives show top-dose activity change, negative = inhibition, most hits filed as inhibitors; actives 1.2% (n = 300,000); calls by dose curve; tested in HEK293 cells; also: potency is read from the fitted curve at half-maximal effect; nearly all actives have a fitted effect of over 50% in size
FMDV antiviral = High Throughput Screening for Foot and Mouth Disease Virus Antivirals. actives 1.2% (n = 410,000). FMDV antiviral cell-based qHTS. AID 1159524, 2015. Potency, µM (series often up to 57.9 µM), without a hit: at the top dose activity change, negative = inhibition, most hits filed as inhibitors; calls by dose curve; tested in HEK293T cells; also: read-out not given here; potency is read from the fitted curve at half-maximal effect; nearly all actives have a fitted effect of over 45% in size
HCMV inh = qHTS Assay for inhibitors of the human cytomegalovirus (HCMV); HFF cells, HCMV-luciferase reporter, 72 h; hits give low values; activity change, negative = inhibition, % at 57.5 µM; actives 4.5% (n = 410,000); in the data active = activity change below about -60%; inconclusive = no clear call, values can overlap the other calls; inactive = above about -39%
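Screen run at 2 compound doses on HFFs infected with reporter HCMV, MOI 1 PFU/cell. Luciferase activity from cell lysates at 72 h post infection gave inhibition relative to buffer-only and Salinomycin wells.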
Starred values were filed as active, the others as inactive; ? = inconclusive; / = not tested or not shown; ! = not confirmed by another sample; [ ] = remark or other dose. % is scaled to controls: 0 for no effect and ±100 for the full control effect.

SMILES | Marburg entry inh | LASV entry inh | FMDV antiviral | HCMV inh
COC(=O)Cc1c(O)ccn(CCc2c[nH]c3ccc(OC)cc23)c1=O | 3%[46.1 µM] | 9%[46.1 µM] | 0% | -73*
O=C(Nc1ccc(F)cc1)c1nc[nH]c1C(=O)O | / | / | 9% | 19
CCn1ccc(=N)cc1 | 4%[46.1 µM] | -10% | -14% | 19
O=[N+]([O-])c1cc(S(=O)(=O)NCCN2CCOCC2)ccc1Sc1nnnn1-c1ccccc1 | 16µM* | -2% | ? | -89*
COc1ccc(CNC(=O)Cn2c(=O)oc3cc(S(=O)(=O)N4CCCC4)ccc32)cc1 | ? | ? | 3% | -34
CC(=O)Nc1cc(NC(C)=O)cc(-c2nc3ccccc3[nH]2)c1 | 11%[46.1 µM] | -1% | 40µM* | -108*!
COc1ccc2cc3c(N)nn(C(=O)c4cccc([N+](=O)[O-])c4)c3nc2c1 | ? | ? | 1% | -86*
COc1ccc(-c2csc(CCn3nc(C)cc3C)n2)cc1 | ? | ? | -29% | -7
COc1ccccc1OCc1ccc(C(=O)Nc2ccncc2)o1 | ? | ? | 14µM* | ?
CCOc1ccc(NC(=O)c2nc3nc(C)cc(C(F)F)n3n2)cc1 | 13%[46.1 µM] | -2%[46.1 µM] | 6% | -5
Cc1ccc(/C=N/Nc2nnc(Cl)c3ccccc23)cc1 | 10µM* | ? | ? | 28
CCOC(=O)C1(CCc2ccccc2)CCN(Cc2ccc3c(c2)OCCO3)CC1 | ? | ? | ? | -77*
NCCCn1c(C(=O)c2cc(Cl)c(N)c(Cl)c2)c2ccc([N+](=O)[O-])cc2[n+]1[O-] | / | / | -14% | -67*
Cc1ccc(/C=N/N(Cc2ccccc2)c2ccccc2)o1 | / | / | -10% | -17
O=C(CSc1ncnc2c1nnn2Cc1ccc(F)cc1)NCC1CCCO1 (stereo not given) | / | / | 35µM* | 26
CCOc1ccc(Nc2nc(N)c3ccccc3n2)cc1 | 4.5µM* | ? | 8.9µM* | -2
CCCC(c1nnnn1CC1CCCO1)N1CCN(c2cc(Cl)ccc2C)CC1 (stereo not given) | ? | ? | ? | -12
O=C(CSc1ccc(F)cc1)Nc1ccccc1Br | 4% | 0% | 46% | -61*
COc1cc(/C=C2\SC(=S)NC2=O)ccc1OS(=O)(=O)c1ccccc1 | -19% | -1% | / | /
CCCn1c(=N)n(CC(=O)c2ccc(OCC(=O)OC)cc2)c2ccccc21 | / | / | -20% | -96*
CN(CCC1CCOCC1)C(=O)CC1C(=O)NCCN1Cc1ccoc1 (stereo not given) | -20%[46.1 µM] | -9%[46.1 µM] | 2% | -35
O=C(c1cn(-c2ccccc2)nc1-c1ccccc1)n1nnc2ccccc21 | 3% | 4% | ? | -23
Cc1ccc(-c2csc(NC(=O)C3=NN(c4ccccc4)C(=O)CC3)n2)cc1 | ? | ? | 28µM* | -27
COc1ccccc1-c1cc(C(F)(F)F)nc(S(=O)(=O)CCCC(=O)Nc2ccc(F)c(Cl)c2)n1 | 24%[46.1 µM] | 4%[46.1 µM] | 0% | 10
COc1ccc2c(c1)c([C@@H]1[C@H](C)[C@H]3CCCC[C@H]3CN1S(=O)(=O)c1ccc(C)cc1)cn2C | / | / | -4% | -6
SMILES | Marburg entry inh | LASV entry inh | FMDV antiviral | HCMV inh
O=[N+]([O-])c1cccnc1SCc1c(F)cccc1Cl | ? | -2%[46.1 µM] | -16% | -13
CCc1nccc2c1[nH]c1ccccc12 | / | / | -26% | /
CCOC(=O)c1c(C)[nH]c(C=O)c1Cc1cccc(Cl)c1 | ? | 6.3µM* | 0% | -36
COc1cccc(N2C(=O)CN(Cc3cc(OC)c(OC)c(OC)c3)C2=S)c1 | -23%[46.1 µM] | ? | -15% | -25
Cc1ccc(C)c(-c2cc(C(=O)Nc3cccnc3)c3ccccc3n2)c1 | 11µM* | -6% | 0% | -7
COc1cc(C(C)=O)ccc1OCc1nnc(-c2ccccc2Br)o1 | ? | 5%[46.1 µM] | 34% | 28
Cc1ccc(OCC(O)Cn2c(=N)n(CCN3CCCCC3)c3ccccc32)cc1 (stereo not given) | 8.2µM* | ? | ? | -82*!
O=C(N/N=C/c1coc2ccc(Cl)cc2c1=O)c1ccc(O)cc1 | / | / | -9% | -33
O=C1C=C(N(CCO)Cc2ccccc2)c2ccccc2C1=O | ? | 4.5µM* | 14µM* | /
O=C(c1ccc(S(=O)(=O)Nc2ccccc2F)cc1)N1CCCCCC1 | -24% | -2%[46.1 µM] | 3% | -24
CC(=O)Nc1ccc(S(=O)(=O)NCC2CCC(C(=O)N3CCN(c4ccccn4)CC3)CC2)cc1 (stereo not given) | ? | 0% | -29% | 17
NC(=O)c1c(NC(=O)CSc2nnc(-c3ccccc3)n2CC2CCCO2)sc2c1CCC2 (stereo not given) | -12% | 2% | -7% | -15
Cc1c(NC(=O)c2ccc3c(c2)OCO3)cccc1-c1nc2ccccc2o1 | 21µM* | 21µM* | -10% | -33
COCCn1c(SCC(=O)Nc2ccc(Cl)c(S(=O)(=O)N(C)C)c2)nc2ccccc21 | ? | 1% | 28µM* | 1
COC(=O)Cn1cc(/C=C/c2cc[n+](C)cc2)c2ccccc21 | / | / | -10% | 20
COc1ccc(CCNC(=O)C2CCCN(S(=O)(=O)c3cccc4nonc34)C2)cc1OC (stereo not given) | 0%[46.1 µM] | 4% | 0% | 14
CC(C)(C)NCC(O)COc1ccccc1C1CCCC1 (stereo not given) | / | / | -22% | -78*
CC(=O)Nc1ccc(SCC(=O)c2cc(C)n(-c3ccccc3F)c2C)cc1 | 6.5µM* | ? | ? | -95*
Cc1ccc(NC(=O)CSC2=C(C#N)C(c3ccc4c(c3)OCO4)CC(=O)N2)cc1C (stereo not given) | -6% | 4% | -29% | ?
COc1cccc(CNC(=O)CSc2nc3ccccc3nc2Cc2ccc(C)cc2)c1OC | / | 0%[46.1 µM] | -7% | -92*
O=C(Nc1ccccc1O)c1cccc(NC(=O)c2ccco2)c1 | / | / | 1% | 4
COc1ccc(C(C(=O)NCC2CCCO2)N(Cc2cccs2)C(=O)c2snc(C(N)=O)c2N)cc1 (stereo not given) | 3.2µM* | ? | -10% | -101*
C[C@@H]1C=CCC(=O)N[C@@H](c2ccccc2)[C@H](C)C=CCC(=O)N[C@@H]1c1ccccc1 | 12%[14.2 µM] | ? | / | /
Fc1ccc(C2c3cccn3CCN2C(=S)Nc2cccc(Br)c2)cc1 (stereo not given) | -5% | -61% | ? | -26
CC(=O)c1cccc(N(C(=O)CNC(=O)c2ccco2)C(C(=O)NC2CCCC2)c2ccc(C)o2)c1 (stereo not given) | 5%[46.1 µM] | 9% | 1.8µM* | -10
SMILES | Marburg entry inh | LASV entry inh | FMDV antiviral | HCMV inh
CSc1ccc(CN(C)C(=O)C(Cc2ccccc2)NC(=O)c2ccccc2)cc1 (stereo not given) | ? | ? | 13% | -67*
O=C(CN1C2=NCCCN2c2ccccc21)c1ccc([N+](=O)[O-])cc1 | ? | -14% | -4% | -66*
O=C1C=CC(O)C2(CO)OC12 (stereo not given) | / | / | 28µM* | -19
Cn1nnnc1Sc1ncnc2scc(-c3ccc(C#N)cc3)c12 | / | / | 28µM* | -94*
CC(=O)/C(C#N)=C1\NC(=O)C(Cc2ccc(C)c(Cl)c2)S1 (stereo not given) | ? | ? | 14% | -92*
CCOC(=O)[C@]12Cc3c(cc(OC)c(OC)c3OC)[C@H]1N(CCC(=O)OC)C(=O)c1ccccc12 | / | / | ? | -108*
